# Several values for one entry are separate records, joined by “and”; a condition that tells them apart may be missing. Identical values can stand only once. In all, about 5,500 compounds went through this assay and about 2,000 (36%) were called active. Not shown: some 18% with an inconclusive outcome. Cut-off read from the data, not from the text of the source: active = normalized growth mostly below about 0.91 (no sharp cut-off); inconclusive = no clear call, values can overlap the other calls; inactive = mostly above about 0.92. The list shows a part of the results. More than one record can exist for a structure, and the calls need not agree.
# Assay: chemical genetic growth profiling, strain panel (AID 1159580);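 note: tested at 20 µM; growth read once vehicle control cultures reached saturation at 30 °C; 1 = growth at the plate median or of vehicle wells; lower values mean less growth of the strain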
# Details: S. cerevisiae deletion strains, growth OD
smiles,measurement,setting,value
O=C(O)CCc1nc(-c2ccccc2)c(-c2ccccc2)o1,normalized growth,"locus YAL013W, strain DEP1, stronger effect = lower value",0.974 (inactive)
same,normalized growth,"locus YAL021C, strain ccr4, stronger effect = lower value",0.966 (inactive)
same,normalized growth,"locus YAL026C, strain drs2, stronger effect = lower value",0.929 (inactive)
same,normalized growth,"locus YAL030W, strain snc1, stronger effect = lower value",0.958 (inactive)
same,normalized growth,"locus YAL040C, strain CLN3, stronger effect = lower value",0.978 (inactive)
same,normalized growth,"locus YBL061C, strain skt5, stronger effect = lower value",0.965 (inactive)
same,normalized growth,"locus YBR009C, strain hhf1, stronger effect = lower value",0.964 (inactive)
same,normalized growth,"locus YBR023C, strain chs3, stronger effect = lower value",0.979 (inactive)
same,normalized growth,"locus YBR171W, strain sec66, stronger effect = lower value",0.949 (inactive)
same,normalized growth,"locus YBR229C, strain ROT2, stronger effect = lower value",0.929 (active)
same,normalized growth,"locus YBR231C, strain swc5, stronger effect = lower value",0.96 (inactive)
same,normalized growth,"locus YBR279W, strain paf1, stronger effect = lower value",0.975 (inactive)
same,normalized growth,"locus YCL011C, strain gbp2, stronger effect = lower value",0.943 (inactive)
same,normalized growth,"locus YCL016C, strain dcc1, stronger effect = lower value",0.954 (inactive)
same,normalized growth,"locus YCL061C, strain MRC1 (second series), stronger effect = lower value",0.996 (inactive)
same,normalized growth,"locus YCL061C, strain MRC1, stronger effect = lower value",0.92 (active)
same,normalized growth,"locus YCL069W, strain vba3, stronger effect = lower value",0.965 (inactive)
same,normalized growth,"locus YCR088W, strain abp1, stronger effect = lower value",0.962 (inactive)
same,normalized growth,"locus YDL005C, strain med2, stronger effect = lower value",0.959 (inactive)
same,normalized growth,"locus YDL040C, strain nat1, stronger effect = lower value",0.955 (inactive)
same,normalized growth,"locus YDL101C, strain DUN1, stronger effect = lower value",0.995 (inactive)
same,normalized growth,"locus YDR001C, strain nth1, stronger effect = lower value",0.925 (inactive)
same,normalized growth,"locus YDR069C, strain doa4, stronger effect = lower value",0.954 (inactive)
same,normalized growth,"locus YDR137W, strain rgp1, stronger effect = lower value",0.925 (inactive)
same,normalized growth,"locus YDR150W, strain NUM1, stronger effect = lower value",1 (inactive) and 1.04 (inactive)
same,normalized growth,"locus YDR159W, strain sac3, stronger effect = lower value",0.916 (inactive)
same,normalized growth,"locus YDR195W, strain ref2",0.969 (inactive)
same,normalized growth,"locus YDR297W, strain sur2, stronger effect = lower value",0.955 (inactive)
same,normalized growth,"locus YDR334W, strain swr1, stronger effect = lower value",0.948 (inactive)
same,normalized growth,"locus YDR335W, strain msn5, stronger effect = lower value",0.965 (inactive)
same,normalized growth,"locus YDR363W, strain ESC2, stronger effect = lower value",0.979 (inactive)
same,normalized growth,"locus YDR392W, strain spt3, stronger effect = lower value",0.831 (inactive)
same,normalized growth,"locus YEL003W, strain gim4, stronger effect = lower value",0.943 (inactive)
same,normalized growth,"locus YEL037C, strain rad23, stronger effect = lower value",0.968 (inactive)
same,normalized growth,"locus YEL061C, strain CIN8 (second series), stronger effect = lower value",0.941 (inactive)
same,normalized growth,"locus YEL061C, strain CIN8, stronger effect = lower value",1 (inactive)
same,normalized growth,"locus YER002W, strain NOP16, stronger effect = lower value",0.998 (inactive)
same,normalized growth,"locus YER015W, strain faa2, stronger effect = lower value",0.974 (inactive)
same,normalized growth,"locus YER016W, strain bim1, stronger effect = lower value",0.961 (inactive)
same,normalized growth,"locus YER111C, strain swi4, stronger effect = lower value",0.958 (inactive)
same,normalized growth,"locus YER155C, strain BEM2 (second series), stronger effect = lower value",0.958 (inactive)
same,normalized growth,"locus YFR010W, strain ubp6, stronger effect = lower value",0.958 (inactive)
same,normalized growth,"locus YGL167C, strain pmr1, stronger effect = lower value",0.961 (inactive)
same,normalized growth,"locus YGL173C, strain kem1, stronger effect = lower value",0.958 (inactive)
same,normalized growth,"locus YGL227W, strain vid30, stronger effect = lower value",0.957 (inactive)
same,normalized growth,"locus YGL240W, strain doc1, stronger effect = lower value",0.95 (inactive)
same,normalized growth,"locus YGL253W, strain hxk2, stronger effect = lower value",0.957 (inactive)
same,normalized growth,"locus YGR078C, strain PAC10, stronger effect = lower value",0.909 (active)
same,normalized growth,"locus YGR229C, strain SMI1, stronger effect = lower value",0.976 (inactive)
same,normalized growth,"locus YHR013C, strain ard1, stronger effect = lower value",0.938 (inactive)
same,normalized growth,"locus YHR027C, strain rpn1, stronger effect = lower value",0.971 (inactive)
same,normalized growth,"locus YHR030C, strain SLT2, stronger effect = lower value",0.935 (inactive) and 1.03 (inactive)
same,normalized growth,"locus YHR079C, strain IRE1, stronger effect = lower value",0.967 (inactive)
same,normalized growth,"locus YHR087W, strain rtc3, stronger effect = lower value",0.925 (inactive)
same,normalized growth,"locus YHR142W, strain chs7, stronger effect = lower value",0.963 (inactive)
same,normalized growth,"locus YJL092W, strain hpr5, stronger effect = lower value",0.949 (inactive)
same,normalized growth,"locus YJL095W, strain BCK1 (second series), stronger effect = lower value",0.959 (inactive)
same,normalized growth,"locus YJL095W, strain BCK1, stronger effect = lower value",0.901 (inactive)
same,normalized growth,"locus YJL115W, strain asf1, stronger effect = lower value",0.956 (inactive)
same,normalized growth,"locus YJL129C, strain trk1, stronger effect = lower value",0.926 (inactive)
same,normalized growth,"locus YJL154C, strain vps35, stronger effect = lower value",0.966 (inactive)
same,normalized growth,"locus YJL164C, strain tpk1, stronger effect = lower value",0.954 (inactive)
same,normalized growth,"locus YJL166W, strain qcr8, stronger effect = lower value",0.976 (inactive)
same,normalized growth,"locus YJR043C, strain POL32, stronger effect = lower value",0.959 (inactive)
same,normalized growth,"locus YJR066W, strain TOR1, stronger effect = lower value",0.884 (inactive)
same,normalized growth,"locus YJR075W, strain HOC1, stronger effect = lower value",0.888 (active)
same,normalized growth,"locus YKL160W, strain elf1, stronger effect = lower value",0.982 (inactive)
same,normalized growth,"locus YKL190W, strain CNB1, stronger effect = lower value",0.983 (inactive)
same,normalized growth,"locus YKR026C, strain gcn3, stronger effect = lower value",0.958 (inactive)
same,normalized growth,"locus YKR091W, strain srl3, stronger effect = lower value",0.957 (inactive)
same,normalized growth,"locus YLL001W, strain dnm1, stronger effect = lower value",0.973 (inactive)
same,normalized growth,"locus YLL026W, stronger effect = lower value",0.965 (inactive)
same,normalized growth,"locus YLL041C, strain sdh2, stronger effect = lower value",0.961 (inactive)
same,normalized growth,"locus YLR027C, strain aat2, stronger effect = lower value",0.966 (inactive)
same,normalized growth,"locus YLR039C, strain RIC1, stronger effect = lower value",0.994 (inactive)
same,normalized growth,"locus YLR058C, strain SHM2 (second series), stronger effect = lower value",0.929 (active)
same,normalized growth,"locus YLR085C, strain ARP6, stronger effect = lower value",0.92 (inactive)
same,normalized growth,"locus YLR113W, strain HOG1, stronger effect = lower value",0.787 (active)
same,normalized growth,"locus YLR221C, strain rsa3, stronger effect = lower value",0.935 (inactive)
same,normalized growth,"locus YLR258W, strain gsy2, stronger effect = lower value",0.955 (inactive)
same,normalized growth,"locus YLR262C, strain YPT6 (second series), stronger effect = lower value",0.951 (inactive)
same,normalized growth,"locus YLR262C, strain YPT6, stronger effect = lower value",1.02 (inactive)
same,normalized growth,"locus YLR320W, strain mms22, stronger effect = lower value",0.933 (inactive)
same,normalized growth,"locus YLR342W, strain FKS1, stronger effect = lower value",0.97 (inactive)
same,normalized growth,"locus YLR357W, strain rsc2, stronger effect = lower value",0.985 (inactive)
same,normalized growth,"locus YLR370C, strain arc18, stronger effect = lower value",0.961 (inactive)
same,normalized growth,"locus YLR384C, strain iki3, stronger effect = lower value",0.98 (inactive)
same,normalized growth,"locus YML094W, strain GIM5, stronger effect = lower value",1.02 (inactive)
same,normalized growth,"locus YML120C, strain ndi1, stronger effect = lower value",0.952 (inactive)
same,normalized growth,"locus YMR058W, strain fet3, stronger effect = lower value",0.956 (inactive)
same,normalized growth,"locus YMR125W, strain sto1, stronger effect = lower value",0.938 (inactive)
same,normalized growth,"locus YMR129W, stronger effect = lower value",0.943 (inactive)
same,normalized growth,"locus YMR205C, strain PFK2, stronger effect = lower value",0.954 (inactive)
same,normalized growth,"locus YMR219W, strain ESC1, stronger effect = lower value",0.944 (active)
same,normalized growth,"locus YMR231W, strain pep5, stronger effect = lower value",0.967 (inactive)
same,normalized growth,"locus YMR263W, strain SAP30, stronger effect = lower value",0.9 (active)
same,normalized growth,"locus YMR307W, strain GAS1, stronger effect = lower value",1 (inactive) and 0.949 (inactive)
same,normalized growth,"locus YNL071W, strain lat1, stronger effect = lower value",0.935 (inactive)
same,normalized growth,"locus YNL153C, strain GIM3, stronger effect = lower value",0.964 (inactive)
same,normalized growth,"locus YNL175C, strain NOP13, stronger effect = lower value",0.986 (inactive)
same,normalized growth,"locus YNL183C, strain NPR1, stronger effect = lower value",0.868 (inactive)
same,normalized growth,"locus YNL197C, strain WHI3, stronger effect = lower value",0.987 (inactive)
same,normalized growth,"locus YNL209W, strain ssb2, stronger effect = lower value",0.972 (inactive)
same,normalized growth,"locus YNL224C, strain SQS1, stronger effect = lower value",0.977 (inactive)
same,normalized growth,"locus YNL248C, strain rpa49, stronger effect = lower value",0.974 (inactive)
same,normalized growth,"locus YNL298W, strain CLA4 (second series), stronger effect = lower value",1 (inactive)
same,normalized growth,"locus YNL322C, strain KRE1 (second series), stronger effect = lower value",0.949 (inactive)
same,normalized growth,"locus YNL322C, strain KRE1, stronger effect = lower value",1 (inactive) and 0.926 (active)
same,normalized growth,"locus YNR030W, strain Alg12, stronger effect = lower value",1 (inactive)
same,normalized growth,"locus YNR049C, strain mso1, stronger effect = lower value",0.941 (inactive)
same,normalized growth,"locus YOR001W, strain rrp6, stronger effect = lower value",1 (inactive)
same,normalized growth,"locus YOR070C, strain gyp1, stronger effect = lower value",0.963 (inactive)
same,normalized growth,"locus YOR080W, strain dia2, stronger effect = lower value",0.957 (inactive)
same,normalized growth,"locus YOR083W, strain WHI5 (second series), stronger effect = lower value",1 (inactive)
same,normalized growth,"locus YOR083W, strain WHI5, stronger effect = lower value",0.982 (inactive)
same,normalized growth,"locus YOR106W, strain vam3, stronger effect = lower value",0.973 (inactive)
same,normalized growth,"locus YOR231W, strain MKK1, stronger effect = lower value",0.942 (inactive)
same,normalized growth,"locus YOR265W, strain rbl2, stronger effect = lower value",0.97 (inactive)
same,normalized growth,"locus YOR270C, strain vph1, stronger effect = lower value",0.952 (inactive)
same,normalized growth,"locus YOR290C, strain snf2, stronger effect = lower value",0.93 (inactive)
same,normalized growth,"locus YPL051W, strain arl3, stronger effect = lower value",0.98 (inactive)
same,normalized growth,"locus YPL055C, strain LGE1, stronger effect = lower value",0.996 (inactive)
same,normalized growth,"locus YPL078C, strain atp4, stronger effect = lower value",0.972 (inactive)
same,normalized growth,"locus YPL106C, strain sse1, stronger effect = lower value",0.869 (inactive)
same,normalized growth,"locus YPL240C, strain hsp82, stronger effect = lower value",0.963 (inactive)
same,normalized growth,"locus YPL241C, strain CIN2, stronger effect = lower value",1 (inactive) and 0.984 (inactive)
same,normalized growth,"locus YPL256C, strain CLN2, stronger effect = lower value",0.96 (inactive)
same,normalized growth,"locus YPR135W, strain CTF4, stronger effect = lower value",1.08 (inactive)
